Source: PubChem
A selection: hits, their analogues and other compounds. The true share with any hit is near 2.3%.
ANO1 block: mouse TMEM16A channel inhibition, primary screen; hit rate 1.2% among 310,000; HEK293 TMEM16A/YFP iodide influx fluorescence, ionomycin; AID 588511; normalized B-score (activity score, 25-100; higher = stronger inhibition) at 10 µM;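 active means ratio plate-corrected score three or more library SD toward inhibition, starting fluorescence score within five deviations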;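 further: score derived from kinetic fluorescence span divided by baseline fluorescence per well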
CHT allo act: human CHT allosteric activation; CHT-expressing cells, membrane potential dye, choline EC20; active compounds read high; LV-AA mutant CHT in HEK293 cells; B-score at 10 µM; hit rate 0.49% among 310,000; AID 488977;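 active means initial fluorescence not abnormally high and integrated response B-score, plate-corrected, over 3 SD above library mean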
ANO1 activ: mouse TMEM16A channel activation, primary screen; HEK293 TMEM16A/YFP-H148Q/I152L, iodide quench fluorescence; active compounds read low; Q8BHY3; hit rate 0.3% among 340,000; B-score at 10 µM;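 active means fluorescence-ratio B-score plate-corrected deviation score at least 3 library SD below zero, with starting fluorescence score within 5 deviations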;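 further: channel opened by trigger with iodide after compound preincubation; score built on the fluorescence ratio of max minus min over baseline; more negative score means more quench and so TMEM16A activation or potentiation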
CHT inh: human CHT choline transport inhibition | Q9GZV3 | CHT-expressing cells, membrane potential dye, choline response; active compounds read low | B-score at 10 µM | hit rate 0.86% among 310,000 | AID 488975;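 active means B-score over 3 SD under the library average, and starting fluorescence ratio not unusually high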;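 further: choline stimulus applied at its EC90 after an EC20 pre-addition; B-score computed on integrated fluorescence ratio after choline addition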
CHT inh conf: human CHT inhibition, confirmatory screen; shares compounds with CHT inh; CHT-expressing cells, choline membrane potential dye; LV-to-AA substituted CHT, HEK293 cells; CHT activity remaining % of control (active compounds read low), % at 10 µM; hit rate 70% among 2,400;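 active means choline transporter activity left, mean of duplicates at 10 µM, below buffer-only control mean minus 3 SD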;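 further: depolarization triggered by choline at its EC90 following an EC20 pre-addition; 0% = hemicholinium-3 full block and 100% = buffer-only control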
HEK293 CHT ctr: counter-screen for CHT inhibitors: effect in parental HEK293 cells. membrane potential dye, choline response; active = decrease or increase beyond buffer ±3SD. AID 493222. shares compounds with CHT inh. membrane potential ratio readout (active if shifted either direction beyond buffer ±3SD; no single direction) at 10 µM. hit rate 4% among 2,400;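 further: parental cells lack the transporter so any hit is non-specific; ratio is peak minus trough fluorescence over baseline after EC90 choline challenge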
* marks the source's active call; other numbers are inactive results; i = inactive; / = not tested or not shown.

SMILES	ANO1 block	CHT allo act	ANO1 activ	CHT inh	CHT inh conf	HEK293 CHT ctr
COc1ccccc1C(=O)NC1CCN(C(=S)NCCc2ccccc2)CC1	i	i	i	-6.28*	49.8%*	i
O=C(c1ccco1)N1CCN(C(=O)c2cn(-c3ccccc3)nc2-c2ccccc2)CC1	/	/	i	/	/	/
Cc1ccccc1OCc1nnc(SCC(=O)Nc2ccc3c(c2)oc2ccccc23)n1C	i	i	i	i	/	/
CCc1nc(NC(C)C)c2oc3ccccc3c2n1	i	i	i	i	/	/
O=C(C1CCCN1S(=O)(=O)c1cccc2nsnc12)N1CCCCC1 (centres undefined)	25*	i	i	-9.82*	i	i
O=C(c1ccc(Cl)s1)N1CCN(S(=O)(=O)c2ccc(Cl)cc2)CC1	/	/	i	/	/	/
Cc1cc(C)c(C#N)c(SCS(=O)Cc2ccccc2)n1 (centres undefined)	i	i	i	-5.93*	i	i
CC(=O)Nc1ccc(S(=O)(=O)N2c3ccccc3C(C)=CC2(C)C)cc1	i	i	i	i	/	/
CC(C)Sc1nnc(CNC(=O)C23CC4CC(CC(C4)C2)C3)n1C1CCCCC1	i	i	i	i	/	/
CC(NC(=O)/C(=C\c1ccco1)NC(=O)c1ccccc1Br)C(=O)O (centres undefined)	i	i	i	i	/	/
CC1CN(C(=O)c2cccc(S(=O)(=O)N3CCN(c4ccc(F)cc4)CC3)c2)CC(C)O1 (centres undefined)	i	i	i	i	/	/
Cc1cccn2c(=O)c(C=O)c(N3CCCCCC3)nc12	i	i	i	-6.4*	i	i
Oc1cccc(C(O)CNCc2ccc(OCc3ccc(Cl)cc3Cl)cc2)c1 (centres undefined)	i	i	i	-5.63*	69.0%*	i
COC(=O)C1=C(CSc2nncn2C)NC(=O)NC1c1ccc(F)cc1 (centres undefined)	i	i	i	i	/	/
O=C(COC(=O)c1ccc(CNS(=O)(=O)c2ccc(F)c(Cl)c2)cc1)NCC1CCCCC1	i	i	i	i	/	/
Cc1sc2nc(C3CC3)nc(SCC(=O)N3CCc4ccccc4C3)c2c1C	i	i	i	i	/	/
CCCN1C2=NCCCN2c2ccccc21	i	i	i	i	/	/
CC/C(=C(/CC)c1ccc(O)cc1)c1ccc(O)cc1	i	i	i	-7.43*	55.2%*	i
CCc1ccc(OCc2n[nH]c(=S)n2Cc2ccccc2)cc1	i	i	i	-6.47*	67.5%*	i
CC(C)(C)c1cc[n+](C2=C([O-])c3ccccc3C(=O)/C2=N\S(=O)(=O)c2cccs2)cc1	i	i	i	i	/	/
Cc1cc(C(=O)Nn2c(C3CCCCC3)nc3ccccc3c2=O)ccc1[N+](=O)[O-]	i	i	i	i	/	/
O=C(NNC(=S)Nc1ccc(Cl)cc1)c1ccccc1OC(F)F	i	i	i	-5.4*	43.8%*	i
CC(SCC(=O)O)c1nc2ccccc2[nH]1 (centres undefined)	i	i	i	-5.71*	i	i
O=C(NCc1ccccc1)c1cccc(COc2ccc3c(c2)CCC3)c1	i	i	i	i	/	/
C/C(=N\N=C(N)N)c1ccc(Cl)c(Cl)c1	i	i	i	-11.2*	18.7%*	i
SMILES	ANO1 block	CHT allo act	ANO1 activ	CHT inh	CHT inh conf	HEK293 CHT ctr
CC(=O)C1=C(O)C(=O)N(Cc2ccccc2)C1c1ccccc1F (centres undefined)	i	i	i	-8.36*	i	i
CCOc1ccc(S(N)(=O)=O)cc1-c1nc2c(C(C)(C)C)nn(C)c2c(=O)[nH]1	i	i	i	i	/	/
CCc1ccccc1-n1nnc(-c2ccccc2)n1	i	i	/	-5.45*	i	i
CC/C(C)=N/Nc1nc(-c2cc3cccc(OC)c3oc2=O)cs1	i	i	i	i	/	/
CCOc1cccc2sc(N(CCCN(C)C)C(=O)c3ccc(S(=O)(=O)N(C)c4ccccc4)cc3)nc12	i	i	i	-5.45*	i	i
CN(Cc1nc(-c2cccnc2)no1)S(=O)(=O)c1ccc(Br)cc1	i	i	i	-5.66*	61.9%*	i
Cc1ccc(S(=O)(=O)N2CCCCC2C(=O)N2CCN(Cc3ccccc3)CC2)cc1 (centres undefined)	i	i	i	-7.86*	36.7%*	-8.61*
Fc1cccc(-c2cc3nc4c(c(N5CCC6(CC5)OCCO6)n3n2)CCCC4)c1	i	i	i	-7.79*	i	i
Cc1nc2ccc(NS(=O)(=O)c3ccccc3Cl)cc2s1	/	/	i	/	/	/
O=C(O)c1ccccc1-c1ncc(-c2ccccc2)o1	i	i	i	i	/	/
O=C(Nc1ccc(F)cc1F)c1cc(-c2ccc3c(c2)OCO3)on1	i	i	i	i	/	/
CC(NC(=O)COC(=O)c1cccnc1Cl)C12CC3CC(CC(C3)C1)C2 (centres undefined)	/	/	i	/	/	/
Cc1ccc2c(c1)N(CC(=O)NC1CCC(C)CC1)C(=O)CO2 (centres undefined)	i	i	i	-5.87*	i	i
CCN(CC)CCCNC(=O)c1cc(-c2ccccc2)c(N2CCCCC2)s1	i	i	i	i	/	/
O=C(CCN1CCOCC1)c1ccc2c(c1)OCCO2	i	i	i	-5.18*	i	i
O=C(/C=C\Nc1ccc(Cl)cn1)c1ccc(Br)cc1	i	i	i	i	/	/
Cc1ccc(-c2nc3ccccc3c(=O)n2Cc2ccccc2)cc1	i	i	i	i	/	/
O=C(OCc1nnc(-c2ccccc2)o1)c1ccc2c(c1)OCCO2	i	i	i	i	/	/
Cc1noc(C)c1CSc1nc2ccccc2n1CCc1ccccc1	i	i	i	-5.03*	i	i
Cc1nnc(SC(C)C(=O)Nc2sc3c(c2C#N)CCCC3)[nH]c1=O (centres undefined)	i	i	i	-5.16*	64.9%*	i
Cc1ccc(N=Cc2cc(Cc3ccccc3Cl)cc([N+](=O)[O-])c2O)c(O)c1	i	i	i	-7.81*	64.1%*	i
S=C(NCc1ccccn1)Nc1ccc(Cl)cc1Cl	i	i	i	-5.16*	53.4%*	i
